DRD3 antagonist – antagonists of human D3 dopamine receptor; P35462; D3R cells, DiscoveRx beta-arrestin luminescence, antagonist mode; hits give low values; max response, negative = inhibition, %; hit rate 2.5% among 360,000; AID 652054; in the data active = max response below about -50%; inconclusive = no clear call, values can overlap the other calls; also: % is scaled to controls: 0 for no effect and ±100 for the full control effect
Target sequence (P35462 whole entry, looked up): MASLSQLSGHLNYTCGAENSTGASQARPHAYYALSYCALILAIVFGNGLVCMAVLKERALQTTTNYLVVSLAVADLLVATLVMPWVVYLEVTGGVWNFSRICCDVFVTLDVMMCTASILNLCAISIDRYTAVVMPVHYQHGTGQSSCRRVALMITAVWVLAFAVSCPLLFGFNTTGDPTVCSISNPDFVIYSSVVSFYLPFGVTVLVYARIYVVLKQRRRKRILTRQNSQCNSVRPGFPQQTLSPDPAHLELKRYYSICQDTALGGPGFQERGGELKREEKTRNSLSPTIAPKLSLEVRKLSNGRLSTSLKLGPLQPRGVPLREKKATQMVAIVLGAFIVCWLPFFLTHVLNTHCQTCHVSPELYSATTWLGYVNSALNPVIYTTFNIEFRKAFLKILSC
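Cells plated overnight at 1500 cells/well, then exposed to library compounds with dopamine controls for 90 minutes at 37 degrees C. DiscoveRx reagent added for 30–60 minutes at room temperature; luminescence read, quantitative HTS format.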
IL-1B inflam inh – inhibitors of inflammasome signaling (IL-1 beta secretion); THP-1 LPS/ATP IL-1B secretion, AlphaLISA, 16 h; hits give low values; activity change, % at 57.5 µM; hit rate 4.7% among 360,000; in the data active = activity change below about -50%; inconclusive = mostly about -30% to -49%; also: % is scaled to controls: 0 for no effect and ±100 for the full control effect
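THP-1 cells pretreated 1 hr with compounds (up to 57.5 uM final), then stimulated with LPS (250 ng/mL final) plus ATP (1.25 mM final); secreted IL-1B measured by AlphaLISA after 16 hr, decreased signal indicating inhibition.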
DRD3 agonist – activates the human D3 dopamine receptor; max activation, %; hit rate 0.58% among 410,000; P35462; D3R DiscoveRx beta-arrestin cells, luminescence, 90 min; in the data active = max activation above about 30%; also: 0% is about no effect
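Agonist-mode cell screen: cells plated at 1500/well and incubated overnight at 37 °C, then exposed to library compounds for 90 min at 37 °C. Detection reagent was added for 30–60 min at room temperature, and luminescence was read.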
TDP1 cell CPT – DT40-hTDP1 cell growth loss with CPT. chicken DT40 Tdp1-/-;hTDP1 cells + 20 nM CPT, ATP luminescence, 48 h. Potency, µM (highest dose often 46.2 µM), inactives show at the highest dose activity change, negative = growth inhibition, most hits filed as inhibitors. hit rate 12% among 420,000. AID 686979; also: potency is read from the fitted curve at half-maximal effect; % is scaled to controls: 0 for no effect and ±100 for the full control effect; nearly all actives have a fitted effect of over 55% in size
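Chicken DT40 Tdp1-/- cells complemented with human TDP1, 400 cells/well, exposed to compounds plus 20 nM camptothecin for at least 48 h at 37 C; viability read as ATP content by CellTiter-Glo luminescence.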
ClpP mod – qHTS Assay for Activators of ClpP; ATP-dependent Clp protease proteolytic subunit (Bacillus subtilis (strain 168)), P80244; hit rate 1.9% among 340,000; AID 651965, 2013; purified B. subtilis ClpP, FRET peptide cleavage, 20 min; Potency, µM (titrated, usually from 57.5 µM), for the others: top-dose activity change, negative = active; active = well fitted falling curve with a large enough effect; inconclusive = small, poorly fitted or top-dose-only effect; inactive = no such curve, though single readings can be large or run the other way; also: potency is read from the fitted curve at half-maximal effect; the source files actives as falling curves though it sought activators and does not explain the sign; nearly all actives have a fitted effect of over 65% in size
Target sequence (P80244 whole entry, looked up): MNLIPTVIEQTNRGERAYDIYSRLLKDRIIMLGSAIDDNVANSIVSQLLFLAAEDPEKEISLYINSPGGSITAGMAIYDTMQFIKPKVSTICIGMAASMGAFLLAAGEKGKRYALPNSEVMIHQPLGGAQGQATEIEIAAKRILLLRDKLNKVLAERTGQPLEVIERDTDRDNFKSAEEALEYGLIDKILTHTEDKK
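Purified B. subtilis ClpP, 10 microg/mL final in Tris/HCl pH8 with KCl, BSA, glycerol and Tween-20, cleaved an Abz/nitrotyrosine-quenched decapeptide. Fluorescence (ex 320, em 430) was read at 0 and 20 min at room temperature. Delta was normalized to 5.8 microM ADEP and DMSO/no-enzyme controls.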
TDP1 cell noCPT – qHTS for Inhibitors of human tyrosyl-DNA phosphodiesterase 1 (TDP1): qHTS in cells in absence of CPT. DT40 Tdp1-/- hTDP1 cells, no CPT, ATP luminescence, 48 h. Potency, µM (top dose mostly 46.2 µM), inactives show at the highest dose activity change, negative = growth inhibition, usual class: inhibitors. hit rate 15% among 420,000; also: potency is read from the fitted curve at half-maximal effect; % is scaled to controls: 0 for no effect and ±100 for the full control effect; nearly all actives have a fitted effect of over 55% in size
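A cellular qHTS used chicken DT40 cells lacking endogenous Tdp1 but carrying stably transfected human TDP1. Compounds were applied without camptothecin, and cell growth kinetics were judged by ATP-dependent luminescence after ≥48 hr.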
Starred values were filed as active, the others as inactive; ? = inconclusive; . = not tested or not shown. This is a sample that favours compounds with a hit; in the whole collection about 21% have one here. Unless noted, calls follow the shape of the dose curve; as a rule, active = well fitted inhibition curve with a large enough effect; inconclusive = small, poorly fitted or top-dose-only effect; inactive = flat fitted curve, though single readings scatter.

SMILES	DRD3 antagonist	IL-1B inflam inh	DRD3 agonist	TDP1 cell CPT	ClpP mod	TDP1 cell noCPT
COc1ccc(C(C)(NC(C)=O)c2nc(-c3cnc4ccccc4c3)cs2)cc1 (stereo not drawn)	-2	-12	-5	?	-17%	?
Cc1ccccc1C(=O)N(C)[C@H]1C[C@H]2c3[nH]c4ccccc4c3CCN2C[C@H]1[C@H](C)O	18	0	3	?	-9%	?
CCOC(=O)c1cnc2ccc(C)cc2c1Sc1ccccc1	-27	9	-4	?	1%	26µM*
O=C(Nc1ccc(-c2nc3ncccc3o2)cc1)c1ccc([N+](=O)[O-])o1	-4	-80*	-16	8.2µM*	-9%	3.7µM*
Cc1cc2c(NC(=O)CCCC(=O)O)cccc2nn1	-7	11	-16	0%	-1%	1%
COc1ccc2c(c1OC)c(=O)n1c3ccc(OC(C)C(=O)NCCN4CCOCC4)cc3c3ccnc2c31 (stereo not drawn)	-8	?	-2	16µM*	4%	23µM*
O=C(CCc1ccccc1)Nc1ccc(S(=O)(=O)NC2=NCCCCC2)cc1	9	18	1	-2%	.	-26%
CN1CCN(c2ccc(Cl)cc2NC(=O)c2nn(-c3ccccc3)c(=O)c3ccccc23)CC1	25	-18	3	?	-2%	9.2µM*
Cc1cc(Nc2ccc(F)cc2F)n2nc(C)nc2n1	18	16	3	3%	0%	-7%
COc1ccccc1CN1CCN(Cc2ccc3ccccc3c2)CC1	-90*	-3	-2	?	-2%	?
O=C(Nc1ccc(Cl)cn1)C1CCCN1S(=O)(=O)c1ccc(Cl)cc1 (stereo not drawn)	18	-1	-5	?	1%	-24%
CCN1C(=O)[C@H]2[C@@H](c3ccc(C)cc3)N[C@]3(CCCN(CCC(C)C)C3=O)[C@H]2C1=O	-4	-5	-3	-7%	0%	-28%
C[C@H](CO)N1C[C@H](C)[C@@H](CN(C)C)Oc2c(NC(=O)CCC(F)(F)F)cccc2C1=O	2	7	-8	-7%	0%	-6%
COc1ccc(C(=O)N2CCC3(CCN(Cc4cc(C(F)(F)F)cc(C(F)(F)F)c4)CC3)CC2)cc1	.	.	.	23µM*	.	?
CCCn1c(SCc2nc(-c3ccccc3OCC)no2)nnc1-c1ccc(Cl)cc1	.	.	7	?	-2%	18µM*
CCCC(C)c1nc(C(N)=O)c2[nH]c(=O)n(-c3ccc(OC)c(OC)c3)c2n1 (stereo not drawn)	15	0	6	-28%	-3%	0%
CCC(C(=O)NC1CCCC1)N(C(=O)Cn1nnc(-c2ccc(C)o2)n1)c1cccc(OC)c1 (stereo not drawn)	6	23	36*	13%	-1%	-18%
COc1ccc(-n2c(=O)c3c4c(sc3n(Cc3cc(C)ccc3C)c2=O)CN(C(C)=O)CC4)c(OC)c1	.	.	-16	?	-4%	23µM*
COc1ccc(-c2nc3ccccc3n2Cc2ccc(Cl)cc2)cc1	.	.	-17	21µM*	4%	21µM*
CCOc1ccc(NCc2nnc(SCc3ccc(Cl)cc3)n2-c2ccccc2)cc1	-11	?	-7	?	-14%	29µM*
Cc1ccc(Cn2c(NCCc3ccccc3)nc3c2c(=O)n(C)c(=O)n3C)cc1	21	?	13	6.5µM*	-1%	8.2µM*
Brc1ccc2c(c1)CN1CCCC1=N2	-50*	-8	-7	13µM*	2%	21µM*
CC(C)N(Cc1ccccc1)C(=O)CC(=O)N(Cc1ccccc1)C(C)C	-14	-17	-2	10%	.	-29%
CCOC(=O)Cc1csc(NC(=O)CSc2ncnc3c2cnn3-c2ccccc2Cl)n1	-13	-8	2	?	-1%	?
CC(C)c1ccc(C(=O)N(c2ccccn2)C(C)c2ccco2)cc1 (stereo not drawn)	-1	15	2	?	1%	23µM*
SMILES	DRD3 antagonist	IL-1B inflam inh	DRD3 agonist	TDP1 cell CPT	ClpP mod	TDP1 cell noCPT
COc1ccc(CCNC(=O)C2CCCN(c3nc4ccccc4s3)C2)cc1OC (stereo not drawn)	37	-20	8	?	.	?
COc1ccc(NC(=O)CNC(=O)CC23CC4CC(CC(C4)C2)C3)c(OC)c1	-1	13	4	?	0%	?
CCN(CC)CCOC(=O)C(c1ccccc1)c1ccccc1	-67*	9	-82	?	1%	?
CN(CC(=O)NNC(=O)CNC(=O)c1ccccc1F)S(=O)(=O)c1ccc(Cl)cc1	1	0	12	-5%	-2%	-1%
COc1ccc(OCC(=O)Nc2c(C(=O)N3CCC(N4CCCCC4)CC3)oc3ccccc23)cc1	-7	?	-4	?	-5%	?
COc1ccc(-c2cn3nc(N4CCCC(C(=O)Nc5cccc(Cl)c5C)C4)sc3n2)cc1 (stereo not drawn)	.	.	-11	?	-2%	21µM*
COc1ccc(/C=N/NC(=O)c2ccco2)cc1COc1ccc(F)cc1	11	0	-5	-21%	-27%	-29%
Cc1oc2ccc(O)c(CN(C)Cc3ccccc3)c2c1C(=O)Nc1cccc(C(F)(F)F)c1	.	.	-13	5.8µM*	-27%	5.2µM*
NC(=O)CC(NC(=O)c1ccc(Br)cc1)c1ccc(NC2CCCCC2)c([N+](=O)[O-])c1 (stereo not drawn)	-15	11	-7	15µM*	2%	16µM*
O=C(CC(=O)c1ccccc1O)c1cccc(F)c1	-6	28	-5	6.5µM*	-2%	4.1µM*
COc1ccccc1C(CNC(=O)c1cc(C)nc2ccccc12)N(C)C (stereo not drawn)	9	17	3	5%	.	-3%
CC(C)C(NS(C)(=O)=O)c1nnc2n1CCN(Cc1ccc(C#CC(C)(C)O)cc1)CC2 (stereo not drawn)	.	.	.	3%	.	-24%
CN1CCN(c2ncnc3c2cnn3-c2cccc(Cl)c2)CC1	.	.	5	16µM*	-4%	16µM*
COc1ccc(CCn2c(SCCN3CCCCC3)nc3ccccc3c2=O)cc1OC	-103*	-28	-3	?	-2%	16µM*
Oc1c(C(c2ccc(Cl)cc2Cl)N2CCOCC2)sc2nc(-c3ccco3)nn12 (stereo not drawn)	.	.	8	-5%	-2%	?
COc1ccc(NC(=O)Cn2nnc(C(=O)NCc3ccccc3Cl)c2N)cc1Cl	.	.	4	9%	-1%	3%
C[C@@H]1CN([C@@H](C)CO)S(=O)(=O)c2ccc(Br)cc2O[C@H]1CN(C)C(=O)C1CCOCC1	17	-5	8	9%	-3%	-3%
Cc1csc(NC(=O)c2cccnc2Cl)n1	10	27	-6	4%	.	9%
CN(CCCCCCCCCCN(C)C(=O)Oc1cccc([N+](C)(C)C)c1)C(=O)Oc1cccc([N+](C)(C)C)c1	18	2	9	2.3µM*	0%	0.82µM*

Screening data: PubChem BioAssay, National Center for Advancing Translational Sciences (NCATS)
